In PubChem BioAssay (Tox21):
Unmarked numbers belong to inactive results. Results filed as inconclusive are left out. Where a call stands in place of a potency, no number is given. The source made the active and inactive calls. Unless noted, calls come from the whole dose curve; as a rule, active = well fitted curve in the direction sought with a large enough effect in the repeat runs; inconclusive = weak or mixed curves; inactive = no such curve, though single readings can be large; an effect the other way counts as inactive or inconclusive.

Legend:
[1] = qHTS assay for small molecule agonists of the p53 signaling pathway (AID 651631; calls by dose curve; note: nearly all actives have a fitted effect of over 15% in size; note: potency is the fitted concentration of half-maximal effect)
Summary of the method: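 HCT-116 cells carrying a stable p53 response element–beta-lactamase reporter were plated, rested 5 h at 37 °C, then exposed to compound in DMSO for 16 h at 37 °C; reporter activity was read as FRET substrate fluorescence after 2 h at room temperature.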

[2] = qHTS assay for small molecules that induce genotoxicity in human embryonic kidney cells expressing luciferase-tagged ATAD5 (AID 651632); note: nearly all actives have a fitted effect of over 15% in size
Summary of the method: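 Luminescent reporter readout, HEK293T ATAD5-luc line: 16 hr drug exposure (37C, 5% CO2) followed by Amplite, 30 min RT.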

[3] = qHTS assay for small molecule agonists of the p53 signaling pathway - cell viability (AID 651633; calls by dose curve; note: series mostly up to about 83 µM; nearly all actives have a fitted effect of over 30% in size)
Summary of the method: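 p53RE-bla cells, seeded at 4,000 per well and rested 5 h at 37 C/5% CO2, received compounds in DMSO for 16 h at 37 C. CellTiter-Glo was then added, and luminescence was read after 30 min at room temperature to gauge cytotoxicity.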

[4] = qHTS assay for small molecules that induce genotoxicity in human embryonic kidney cells expressing luciferase-tagged ATAD5 - cell viability (AID 651634; calls by dose curve; note: nearly all actives have a fitted effect of over 25% in size)
Summary of the method: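 Viability read: CellTiter-Fluor fluorescence, 30 min at 37C. Cells: HEK293T, luciferase-tagged ATAD5. Exposure: 15.5 hr, 37C, 5% CO2, compound or DMSO vehicle.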

[5] = qHTS assay for small molecule disruptors of the mitochondrial membrane potential - cell viability (AID 720634; calls by dose curve;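 note: human HepG2 liver cancer cells; series mostly up to about 83 µM; nearly all actives have a fitted effect of over 20% in size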)
Summary of the method: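 HepG2, 1 hr compound, 37 C. ATP luminescence via CellTiter-Glo, 30 min RT, same well as m-MPI.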

[6] = qHTS assay to test for compound auto fluorescence at 590 nm (red) in HepG2 cells (AID 720674)
Summary of the method: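 Rose Bengal sodium served as the red fluorophore standard. HepG2 monolayers (overnight attachment, MEM with 10% FBS) were exposed to test compounds for 1 hr at 37 C and read at Ex 540/Em 590 nm.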

[7] = qHTS assay to test for compound auto fluorescence at 535 nm (green) in HepG2 cells (AID 720675)
[8] = qHTS assay to test for compound auto fluorescence at 460 nm (blue) in HEK293 cells (AID 720678)
Summary of the method: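 Cells were seeded and left to adhere for 4-5 hr at 37C. Compounds were then pin-transferred. After an overnight incubation at 37C under 5% CO2, intrinsic fluorescence at 405/460 nm was measured and referenced to triamterene.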

[9] = qHTS assay to test for compound auto fluorescence at 590 nm (red) in HEK293 cells (AID 720679)
Summary of the method: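 Each well held 2,000 HEK293 cells in medium containing 10% dialyzed FBS. Following 4-5 hr attachment at 37C, 23 nL test compound or DMSO was added; plates sat overnight, and red fluorescence (540/590nm) was recorded.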

[10] = qHTS assay to test for compound auto fluorescence at 535 nm (green) in HEK293 cells (AID 720680)
[11] = qHTS assay to test for compound auto fluorescence at 460 nm (blue) in HEK293 cell free culture (AID 720681)
Summary of the method: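 Test compounds were pinned into cell-free culture medium (DMEM with 10% FBS) and fluorescence was read directly at Ex/Em 405/460 nm. Signals were expressed as fluorescence equivalents of triamterene, with DMSO vehicle as control.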

[12] = qHTS assay to test for compound auto fluorescence at 590 nm (red) in HEK293 cell free culture (AID 720683)
Summary of the method: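 Tox21 10K library compounds were pinned into cell-free DMEM with 10% FBS and fluorescence was read at excitation 540 nm. Activity is expressed as Rose Bengal sodium equivalency.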

[13] = qHTS assay to test for compound auto fluorescence at 590 nm (red) in HepG2 cell free culture (AID 720684)
Summary of the method: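 Red fluorescence (540 nm excitation, 590 nm emission) was measured after compound transfer into cell-free MEM supplemented with 10% FBS. Values are equivalencies against Rose Bengal sodium.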

[14] = qHTS assay to test for compound auto fluorescence at 460 nm (blue) in HepG2 cell free culture (AID 720685)
Summary of the method: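 Compound (23 nL) or DMSO pinned into cell-free MEM with 10% FBS; blue fluorescence read at 405/460 nm excitation/emission, expressed as auto-fluorescence equivalency to triamterene.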

[15] = qHTS assay to test for compound auto fluorescence at 535 nm (green) in HepG2 cell free culture (AID 720686)
[16] = molecular target: Glucocorticoid receptor (Homo sapiens) (UniProt P04150); assay: qHTS assay to identify small molecule agonists of the glucocorticoid receptor (GR) signaling pathway (AID 720691; active = well fitted activation curve with a large enough effect in the signal ratio in the repeat runs, not every such curve was filed as active; the % refers to the signal ratio)
Summary of the method: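 qHTS in GR-bla HeLa cells: 4 h settling at 37 C/5% CO2, 18 h compound incubation at 37 C, 2 h LiveBLAzer B/G FRET substrate at room temperature, fluorescence intensity measured.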

[17] = molecular target: Glucocorticoid receptor (Homo sapiens) (UniProt P04150); assay: qHTS assay to identify small molecule antagonists of the glucocorticoid receptor (GR) signaling pathway (AID 720692; active = well fitted inhibition curve with a large enough effect in the signal ratio in the repeat runs, not every such curve was filed as active; the % refers to the signal ratio)
Summary of the method: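 Inhibition of glucocorticoid signalling is measured in HeLa cells with a GRE-controlled beta-lactamase reporter; cells are co-treated with compound and 5 nM dexamethasone (final) for 18 h before FRET substrate readout.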

[18] = qHTS assay to test for compound auto fluorescence at 535 nm (green) in HEK293 cell free culture (AID 720682)
Summary of the method: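 Read-out: 485/535 nm fluorescence intensity, calibrated against fluorescein. Medium only (DMEM + 10% FBS, no cells); test compound or DMSO vehicle added by pintool before plate reading.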

[19] = qHTS assay to test for compound auto fluorescence at 460 nm (blue) in HepG2 cells (AID 720687)
Summary of the method: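 Cells (2,000/well in MEM with 10% FBS) attached overnight at 37 C, then were exposed to compound or DMSO for 1 hr at 37 C, 5% CO2. Fluorescence read at Ex/Em 405/460 nm, expressed as triamterene-equivalent signal.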

[20] = qHTS assay for small molecule disruptors of the mitochondrial membrane potential (AID 720635)
Summary of the method: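 HepG2 cells (2,000/well) attached overnight at 37C, then took compound for 1 hr at 37C, 5% CO2. Mito-MPS dye was added for 30 min; fluorescence was read at 490/535 nm (monomers) and 540/590 nm (aggregates).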

Chain of Glucocorticoid receptor (Homo sapiens) (P04150 whole entry, looked up): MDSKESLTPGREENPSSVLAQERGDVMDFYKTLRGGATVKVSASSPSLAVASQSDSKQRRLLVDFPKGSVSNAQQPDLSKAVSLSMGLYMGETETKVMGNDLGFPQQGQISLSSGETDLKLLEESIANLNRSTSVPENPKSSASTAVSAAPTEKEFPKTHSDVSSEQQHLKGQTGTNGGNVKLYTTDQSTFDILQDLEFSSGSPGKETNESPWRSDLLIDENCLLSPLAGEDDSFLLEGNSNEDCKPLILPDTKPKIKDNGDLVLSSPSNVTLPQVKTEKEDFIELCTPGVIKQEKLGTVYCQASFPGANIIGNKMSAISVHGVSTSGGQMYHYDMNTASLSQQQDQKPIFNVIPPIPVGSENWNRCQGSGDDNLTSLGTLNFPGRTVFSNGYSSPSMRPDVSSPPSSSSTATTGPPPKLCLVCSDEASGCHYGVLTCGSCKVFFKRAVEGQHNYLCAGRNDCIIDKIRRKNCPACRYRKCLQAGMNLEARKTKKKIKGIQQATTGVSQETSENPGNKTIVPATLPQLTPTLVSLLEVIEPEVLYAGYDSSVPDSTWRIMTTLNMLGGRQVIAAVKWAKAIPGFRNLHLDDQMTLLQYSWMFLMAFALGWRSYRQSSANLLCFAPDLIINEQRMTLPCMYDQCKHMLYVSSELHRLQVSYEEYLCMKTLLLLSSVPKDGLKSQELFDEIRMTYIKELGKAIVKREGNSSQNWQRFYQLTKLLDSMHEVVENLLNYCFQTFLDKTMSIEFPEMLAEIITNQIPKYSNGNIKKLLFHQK

Compound	Potency [1]	Potency [2]	Potency [3]	Potency [4]	Potency [5]	outcome [6]	outcome [7]	outcome [8]	outcome [9]	outcome [10]	outcome [11]	outcome [12]	outcome [13]	outcome [14]	outcome [15]	outcome [16]	Potency [17]	outcome [18]	outcome [19]	Potency [20]
CNC(=O)Oc1ccc(N(C)C)c(C)c1	inactive	inactive	inactive	inactive	inactive	inactive	inactive	inactive	inactive	inactive	inactive	inactive	inactive	inactive	inactive	inactive	inactive			
CCOC(=O)NC(=S)Nc1ccccc1NC(=S)NC(=O)OCC	61.1 µM (active)	inactive	inactive	inactive	inactive	inactive	inactive	inactive	inactive	inactive	inactive	inactive	inactive	inactive	inactive			inactive	inactive	
N#CC(Cl)(Cl)Cl	inactive	inactive	inactive	inactive	inactive	inactive	inactive	inactive	inactive	inactive	inactive	inactive	inactive	inactive	inactive	inactive		inactive	inactive	
CN1CCN(C(=O)O[C@H]2c3nccnc3C(=O)N2c2ccc(Cl)cn2)CC1	inactive	inactive	inactive	inactive	inactive	inactive	inactive	inactive	inactive	inactive	inactive	inactive	inactive	inactive	inactive			inactive	inactive	
N#CCBr	inactive	inactive	inactive	inactive	inactive	inactive	inactive	inactive		inactive	inactive	inactive	inactive	inactive	inactive	inactive	inactive		inactive	
COP(=S)(OC)Oc1ccc(S(N)(=O)=O)cc1	inactive	inactive	inactive	inactive	inactive	inactive	inactive		inactive	inactive	inactive	inactive	inactive		inactive			inactive	inactive	inactive
COc1cccc(C(=O)NN(C(=O)c2cc(C)cc(C)c2)C(C)(C)C)c1C	inactive	inactive	inactive			inactive	inactive	inactive	inactive	inactive	inactive	inactive	inactive	inactive	inactive			inactive	inactive	
